In PubChem BioAssay AID488969 (Vanderbilt High Throughput Screening Facility, 2010):
The full ranking holds about 110,000 compounds; the median of “z-score” is about -0.1, and the highest 2% start at about 2. Shown is part of a subset that was picked to be rich in the highest values. Active and inactive are the calls of the source.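 How the source made its calls: active means z-score in the third read window above 3 or below -3; inactive means the rest.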

target: Metabotropic glutamate receptor 8 (Rattus norvegicus) (UniProt P70579); experiment: mGluR8 Gi/Go-coupled signaling modulation – cell-based, rat, thallium flux, HTS, primary screen (AID 488969); details: HEK293 rat mGluR8, GIRK (G protein-gated inwardly rectifying potassium channel) thallium flux, FluoZin2; at 10 µM; stronger effect = higher value; submaximal glutamate (EC20) added with thallium
Sequence (P70579 whole entry, looked up): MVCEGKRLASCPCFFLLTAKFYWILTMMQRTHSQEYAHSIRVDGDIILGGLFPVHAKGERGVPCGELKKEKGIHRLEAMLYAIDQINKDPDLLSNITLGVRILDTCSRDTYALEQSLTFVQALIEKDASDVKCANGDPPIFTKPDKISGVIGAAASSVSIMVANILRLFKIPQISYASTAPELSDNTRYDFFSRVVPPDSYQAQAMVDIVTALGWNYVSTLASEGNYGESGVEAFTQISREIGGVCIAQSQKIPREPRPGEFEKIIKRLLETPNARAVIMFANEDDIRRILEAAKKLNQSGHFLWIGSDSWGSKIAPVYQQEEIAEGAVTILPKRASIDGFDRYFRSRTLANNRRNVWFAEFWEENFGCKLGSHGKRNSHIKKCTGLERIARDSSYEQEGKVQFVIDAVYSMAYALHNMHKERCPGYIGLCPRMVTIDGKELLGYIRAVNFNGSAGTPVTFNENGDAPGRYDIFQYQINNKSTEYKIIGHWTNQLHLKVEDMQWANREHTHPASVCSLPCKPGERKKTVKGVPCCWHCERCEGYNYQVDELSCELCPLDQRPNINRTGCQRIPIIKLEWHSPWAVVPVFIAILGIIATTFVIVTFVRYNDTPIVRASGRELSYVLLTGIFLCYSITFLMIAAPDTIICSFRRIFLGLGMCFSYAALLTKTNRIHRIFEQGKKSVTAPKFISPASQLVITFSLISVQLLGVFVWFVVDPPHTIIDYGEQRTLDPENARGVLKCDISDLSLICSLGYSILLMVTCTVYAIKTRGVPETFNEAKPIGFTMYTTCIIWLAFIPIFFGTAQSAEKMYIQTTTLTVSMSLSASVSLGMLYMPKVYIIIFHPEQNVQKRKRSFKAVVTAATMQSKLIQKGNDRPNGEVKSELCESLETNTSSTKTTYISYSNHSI

Q: Which z-score does the source give for COc1ccc(N(CC(=O)NCCC2=CCCCC2)S(C)(=O)=O)cc1OC here?
A: Its z-score is 0.274.

Q: For Cc1cccc(OCCSc2nc3c([nH]2)c(=N)ncn3Cc2ccccc2)c1, which z-score is on record?
A: Its z-score is -0.0916.

Q: For CC(C)(C)Nc1nc2nonc2nc1NC(C)(C)C, which z-score is on record?
A: The z-score was -0.28.

Q: With CC(C(=O)N1c2ccccc2CCc2ccccc21)n1nnc(-c2ccc(N(C)C)cc2)n1 (stereo unspecified) as the compound, how does the z-score read?
A: Its z-score is 0.255.

Q: For C/C(=N/NC(=O)c1sc(NS(=O)(=O)c2ccccc2)nc1C)c1ccccc1, which z-score is on record?
A: Its z-score is 0.345.

Q: O=C(Nc1cccc(F)c1)NC1(C(=O)N2CCN3CCCC3C2)CCCCC1 (stereo unspecified) was tested. Which z-score did it give?
A: The z-score was 0.517.

Q: Which z-score does the source give for CCCC(=O)Nc1cc(=O)n(C)c(=O)n1C here?
A: The z-score was -0.309.

Q: Cc1ccc(/C(O)=C/C(=O)C(=O)NNC(=O)C(O)(c2ccccc2)c2ccccc2)cc1 was tested. Which z-score did it give?
A: Its z-score is 2.44.

Q: C=CCN(CC=C)C(=S)NCCc1ccc(OC)c(OC)c1 was tested. Which z-score did it give?
A: The z-score was -0.0119.

Q: O=S(=O)(Nc1cccc2nsnc12)c1ccccc1 was tested. Which z-score did it give?
A: The z-score was 0.265.

Q: With CCCCNS(=O)(=O)c1ccc(S(=O)(=O)NCc2ccncc2)cc1 as the compound, how does the z-score read?
A: Its z-score is 2.5.

Q: How did the z-score turn out when CC(=O)Nc1ccc(Oc2ncccn2)cc1 was run?
A: Its z-score is 7.84 (active).

Q: Which z-score does the source give for Cc1ccc(CNc2oc(-c3ccco3)nc2C#N)cc1 here?
A: Its z-score is -0.32.

Q: Which z-score does the source give for COc1ccccc1OCCCOc1c(C)cc(C)cc1Br here?
A: The z-score was -0.185.

Q: With N#Cc1c(NC(=S)NC(=O)c2ccccc2)sc2c1CCCC2 as the compound, how does the z-score read?
A: Its z-score is 0.0146.

Q: For Cc1cc(N2CCC(C)CC2)n2ncc(-c3ccccc3)c2n1, which z-score is on record?
A: Its z-score is 3.32 (active).

Q: With CCNC(=S)N/N=C(\C)c1cccc([N+](=O)[O-])c1 as the compound, how does the z-score read?
A: Its z-score is 0.559.

Q: For Cc1nn(C)cc1CNC(=O)Nc1ccc(Br)cc1Cl, which z-score is on record?
A: Its z-score is -0.126.

Q: Which z-score does the source give for COc1cc(C#CC#CCN2CCCCC2)ccc1O here?
A: The z-score was 2.82.

Q: Which z-score does the source give for Cc1ccccc1NC(=O)C(=O)NC(C)CCc1ccccc1 (stereo unspecified) here?
A: The z-score was 7.37 (active).

Q: For CCn1cnc2sc(C(=O)Nc3ccc4c(c3)OCO4)c(C)c2c1=O, which z-score is on record?
A: The z-score was -0.145.

Q: How did the z-score turn out when CCC(C)n1c(SCc2ccc([N+](=O)[O-])cc2)nc2ccsc2c1=O (stereo unspecified) was run?
A: The z-score was 0.36.

Q: COc1ccc(N(CC(O)CN2C(=O)NC(C)(C)C2=O)S(=O)(=O)c2ccccc2)cc1 (stereo unspecified) was tested. Which z-score did it give?
A: The z-score was -0.294.

Q: With O=[N+]([O-])c1ccc(-c2nnc(CSc3nc(-c4ccccc4)nc4ccc(F)cc34)o2)cc1 as the compound, how does the z-score read?
A: Its z-score is 0.0904.

Q: For CCCCCCn1c2c(c(=N)c3c1CCC3)CCC2, which z-score is on record?
A: Its z-score is 1.81.

Q: Clc1ccc2c(c1)C(N1CCNCC1)Cc1ccccc1S2 (stereo unspecified) was tested. Which z-score did it give?
A: The z-score was 3.92 (active).

Q: For CCCOc1ccc(OCC(=O)c2[nH]c(C)c(C(C)=O)c2C)cc1, which z-score is on record?
A: The z-score was 0.149.

Q: Cc1ccccc1OCC(=O)O/N=C(\N)Cc1cccs1 was tested. Which z-score did it give?
A: Its z-score is 3.93 (active).

Q: How did the z-score turn out when Cc1ccc(/C=N/NC(=S)N2CCOCC2)cc1 was run?
A: The z-score was 4.72 (active).

Q: Which z-score does the source give for O=C(c1cnn2c(C(F)(F)F)cc(-c3ccco3)nc12)N1CCCCCC1 here?
A: The z-score was 2.24.

Q: Which z-score does the source give for COc1ccc(/C=C2/SC(=O)N(CC(O)Cn3c4ccccc4c4ccccc43)C2=O)cc1 (stereo unspecified) here?
A: The z-score was -0.167.

Q: How did the z-score turn out when Cc1ccc(N2CC(C(=O)N/N=C/c3cccc([N+](=O)[O-])c3)CC2=O)cc1 (stereo unspecified) was run?
A: Its z-score is -0.282.

Q: With COc1ccc(S(=O)(=O)Nc2cccc(NC(C)=O)c2)cc1 as the compound, how does the z-score read?
A: The z-score was 0.142.

Q: With O=C(Cc1cccs1)Nc1nnc(CCc2ccccc2)s1 as the compound, how does the z-score read?
A: The z-score was 0.238.

Q: Which z-score does the source give for CCOC(=O)c1c(-c2ccc(C)o2)csc1NC(=O)COC(=O)c1cccs1 here?
A: Its z-score is 0.191.

Q: With O=C(CCS(=O)(=O)c1ccc(Cl)cc1)NCCN1C(=O)S/C(=C\c2ccccc2F)C1=O as the compound, how does the z-score read?
A: The z-score was -0.162.

Q: Which z-score does the source give for CC1CC(C)CN(Cc2nc(N)nc(Nc3ccccc3)n2)C1 (stereo unspecified) here?
A: The z-score was 0.639.

Q: With O=C(Nc1ccc(O)c(-c2nc3ccccc3o2)c1)C1(c2ccc(Br)cc2)CCCC1 as the compound, how does the z-score read?
A: The z-score was -0.297.

Q: Which z-score does the source give for COc1ccc(OCC(=O)NNC(=O)c2cccs2)cc1 here?
A: Its z-score is 0.919.

Q: COc1ccc2c(c1)NC(=O)CC(c1ccccc1)=N2 was tested. Which z-score did it give?
A: The z-score was -0.0551.

Q: For NS(=O)(=O)c1ccc(Cc2ncc(C(F)(F)F)cc2Cl)s1, which z-score is on record?
A: Its z-score is 1.4.

Q: Which z-score does the source give for S=C(NCCc1ccccc1)N/N=C/c1c(Cl)cccc1Cl here?
A: Its z-score is 0.353.

Q: How did the z-score turn out when CCOc1ccc2nc(NC(=O)CS(=O)(=O)c3ccc(C)cc3)sc2c1 was run?
A: Its z-score is -0.503.

Q: For CC(C)(C)C(=O)Nc1ccccc1C(=O)OCC(=O)c1ccc2c(c1)OCCO2, which z-score is on record?
A: Its z-score is -0.731.

Q: Which z-score does the source give for O=C1NN(c2ccccc2)C(=O)/C1=C/c1coc2ccccc2c1=O here?
A: Its z-score is -0.738.

Q: Which z-score does the source give for Cc1cccc(OC(C)C(=O)N2CCCc3ccccc32)c1 (stereo unspecified) here?
A: Its z-score is -0.141.

Q: With Clc1ccc(-n2ncc3c(NCc4ccc5c(c4)OCO5)ncnc32)cc1 as the compound, how does the z-score read?
A: Its z-score is -0.426.

Q: With CCOC(=O)C1CCCN(C(=S)Nc2cccc(Cl)c2C)C1 (stereo unspecified) as the compound, how does the z-score read?
A: Its z-score is -0.429.

Q: How did the z-score turn out when O=[N+]([O-])c1cnccc1Nc1cccc(F)c1 was run?
A: The z-score was 0.28.

Q: CCn1c(O)c(N=NC(=O)CNc2cccc(C)c2)c2ccccc21 was tested. Which z-score did it give?
A: Its z-score is 1.4.

Q: With COc1ccc(OC)c(NS(=O)(=O)c2cc(OC)ccc2OC)c1 as the compound, how does the z-score read?
A: The z-score was -0.0402.

Q: With CCCn1c(Nc2ccccc2)nc2ccccc21 as the compound, how does the z-score read?
A: The z-score was -0.0673.

Q: Which z-score does the source give for Nc1c(CO)nnn1-c1ccccc1 here?
A: Its z-score is -0.379.

Q: With Cc1[nH]n(-c2ccccc2)c(=O)c1/C=N\NC(=O)C1COc2ccccc2O1 (stereo unspecified) as the compound, how does the z-score read?
A: The z-score was -0.0839.

Q: CCc1ccc(S(=O)(=O)NCc2cn3c(C)csc3n2)s1 was tested. Which z-score did it give?
A: The z-score was 0.337.

Q: With Cc1ccc2cc(COC(=O)c3ccncc3)c(=O)[nH]c2c1 as the compound, how does the z-score read?
A: Its z-score is -0.162.
